# From ChEMBL document CHEMBL1157539, “Thousands of chemical starting points for antimalarial lead identification” (Nature, 2010)
# Columns and labels:
# Type in all cases: functional
# Plasmodium falciparum [1] = test: GSK_TCMDC: Inhibition of Plasmodium falciparum 3D7 in whole red blood cells, using parasite LDH activity as an index of growth. Test compounds present at 2uM
# Plasmodium falciparum [2] = test: GSK_TCMDC: Inhibition of Plasmodium falciparum Dd2 in whole red blood cells, using parasite LDH activity as an index of growth. Test compounds present at 2uM
# HepG2 = test: GSK_TCMDC: Percent inhibition of human HepG2 cell line. Test compounds present at 10uM.
Compound,Inhibition (Plasmodium falciparum [1]) [%],Inhibition (Plasmodium falciparum [2]) [%],Inhibition (HepG2) [%]
COc1ccc(Nc2nccc(-c3ccc4c(-c5ccsc5)cnc(N)c4c3)n2)cc1,100,98,38
Cc1ccc(Nc2nc3cc(N(C)c4ccnc(Nc5cccc(CS(C)(=O)=O)c5)n4)ccc3o2)cc1.O=C(O)C(F)(F)F,90,16,0
CNCCNCc1cccc(-c2ccc(-c3nc4cc(C(F)(F)F)ccc4[nH]3)s2)c1.O=C(O)C(F)(F)F,98,85,31
CSC1=NC(=Nc2ccccc2C)C2(CCC(C(C)(C)C)CC2)N1c1ccccc1Cl.I (stereo not drawn),96,89,3
COc1ccc(CNC(=N)Nc2nc(-c3ccc(OCCCn4ccnc4)cc3)cs2)cc1.Cl,100,67,15
CC(C)c1ccc(C(NC(=O)C2CCCCC2)c2ccc3cccnc3c2O)cc1 (stereo not drawn),89,70,46
Cc1ccc(CNC(=O)c2cc3c(=O)n4cccc(C)c4nc3n(CCN3CCOCC3)c2=N)cc1,97,21,31
COc1ccccc1N1CCN(CCCCNC(=O)c2ccc(NC(=O)c3cc4ccccc4o3)cc2)CC1,84,2,9
COc1ccc2c(CCNc3nc(SC)ncc3C(=O)NCCc3ccc(F)cc3)c[nH]c2c1.O=C(O)C(F)(F)F,91,49,3
O=C(O)c1cccc2c(-c3ccncc3)cccc12,97,1,29
CC(C)c1ccc(CN2CCCCC(NC(=O)c3cc(-c4cccc(F)c4)cs3)C2)cc1.O=C(O)C(F)(F)F (stereo not drawn),94,13,6
